PubChem BioAssay (Tox21)
Inconclusive results are not listed. A number with no mark means an inactive call. Unless noted, calls come from the whole dose curve.

Target: Estrogen receptor (Homo sapiens) (UniProt P03372)
Assay: qHTS assay to identify small molecule antagonists of the estrogen receptor alpha (ER-alpha) signaling pathway (AID 743069; active = well fitted curve in the direction sought with a large enough effect in the signal ratio in the repeat runs, not every such curve was filed as active; the % refers to the signal ratio)
Conditions: HEK293 ER-alpha-UAS-bla, beta-lactamase ratio, antagonist mode; series mostly up to 69.4 µM; activity, negative = inhibition: at the top concentration
In short: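 ER-alpha-UAS-bla GripTite HEK293 line; 2% charcoal-stripped FBS overnight; plated, 4 hr 37C/5% CO2; cpd in DMSO + 17beta-estradiol, 18 hr 37C; LiveBLAzer B/G FRET substrate 2 hr RT; fluorescence intensity.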
% is set by controls: 0 for no effect and ±100 for the full control effect.

Sequence of Estrogen receptor (Homo sapiens) (P03372 whole entry, looked up): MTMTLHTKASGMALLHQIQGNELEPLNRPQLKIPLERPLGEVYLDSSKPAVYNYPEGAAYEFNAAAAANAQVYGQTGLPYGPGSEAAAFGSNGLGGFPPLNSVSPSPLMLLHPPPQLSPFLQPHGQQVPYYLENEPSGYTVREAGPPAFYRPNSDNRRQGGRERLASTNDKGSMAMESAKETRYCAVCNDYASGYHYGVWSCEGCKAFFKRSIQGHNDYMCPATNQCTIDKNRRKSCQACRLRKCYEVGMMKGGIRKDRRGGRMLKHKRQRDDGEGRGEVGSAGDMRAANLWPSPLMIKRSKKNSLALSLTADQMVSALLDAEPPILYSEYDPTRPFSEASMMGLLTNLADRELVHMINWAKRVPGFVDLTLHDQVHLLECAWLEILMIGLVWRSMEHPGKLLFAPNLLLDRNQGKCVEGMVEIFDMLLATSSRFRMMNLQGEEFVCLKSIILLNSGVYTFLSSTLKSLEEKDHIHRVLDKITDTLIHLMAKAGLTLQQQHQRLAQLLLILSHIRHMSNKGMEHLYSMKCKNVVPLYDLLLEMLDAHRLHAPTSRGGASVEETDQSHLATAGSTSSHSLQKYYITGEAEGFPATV

SMILES	activity, negative = inhibition
COC(=O)/C=C(\C)CCC=C(C)C	26.9%
CNC(C)=O	4.09%
CC(=O)c1ccc2ccc3ccccc3c2c1	4.73%
CCN1CCN(C(=O)N[C@@H](C(=O)N[C@@H]2C(=O)N3[C@@H]2SC(C)(C)[C@H]3C(=O)O)c2ccccc2)C(=O)C1=O	-8.37%
Cc1ccc(O)c([N+](=O)[O-])c1	16.2% [at 79.1 µM]
CC(C)(C)C(=O)CC(=O)C(C)(C)C	-7.65% [at 79.1 µM]
CC(=O)Nc1ccc(OCCOCCOc2ccc(NC(C)=O)cc2)cc1	10.3%
Cc1ccc(NC(N)=O)cc1	-8.6% [at 79.1 µM]
CC(C)(C)c1ccc(N)cc1	12.8%
NS(=O)(=O)c1cc2c(cc1C(F)(F)F)NCNS2(=O)=O	-5.8% [at 32.6 µM]
Clc1cc(Cl)c(Cl)c(Cl)c1Cl	-3.21%
CC(CC(=O)Cl)CC(C)(C)C (configuration not stated)	-8.23% [at 79.1 µM]
NNC(=O)CCCCC(=O)NN	6.85%
COCCCOc1cc(C[C@@H](C[C@H](N)[C@@H](O)C[C@H](C(=O)NCC(C)(C)C(N)=O)C(C)C)C(C)C)ccc1OC	-17.8%
CCCCS	-3.19% [at 79.1 µM]
C[Si](C)(C)O[Si](O)(O)O	-14.2%
C/C=C(\C)C=O	-6.66% [at 79.1 µM]
O=C(O)Cc1c(Cl)ccc(Cl)c1Cl	-8.76%
CCCCCCCCCCCBr	-8.32%

SMILES	activity, negative = inhibition
CCc1ccc(CC)cc1	-26.4% [at 79.1 µM]
CCCCCCCCCCCCCCCCN(C)C	-6.54% [at 6.71 µM]
CC(C)(O)c1ccc(C(C)(C)O)cc1	8.52%
O=C(OOC(=O)c1ccccc1)c1ccccc1	-3.84%
Cc1cc(C)c(C)c(C)c1	18.6%
CCO[Si](CC(C)C)(OCC)OCC	30.8%
CC(CN1CC(=O)NC(=O)C1)N1CC(=O)NC(=O)C1 (configuration not stated)	-15%
Cc1ccc(Br)cc1	-7%
CC(=O)OC/C=C(/C)CCC=C(C)C	17.3%
CCCCCCCCCCCCCCBr	-2.57% [at 79.1 µM]
NCC1CCC(C(=O)Oc2ccc(CCC(=O)O)cc2)CC1 (configuration not stated)	5.27%
C[C@@H]1CC[C@@]2(OC1)O[C@H]1C[C@H]3[C@@H]4CC[C@H]5C[C@@H](O)CC[C@]5(C)[C@H]4CC(=O)[C@]3(C)[C@H]1[C@@H]2C	15.9% [at 32.6 µM]
C=COCCCCO	20.8%
CN(C)c1ccncc1	-15.5%
Cc1cc(C)c(N)c(Cl)c1	-10.4%
CC(C)CC(O)Cc1ccccc1 (configuration not stated)	65.1%
O=C(O)/C=C(\CC(=O)O)C(=O)O	-24.8%
COCc1nnc(-c2ccc[n+]([O-])c2)n1-c1c(Cl)c(Cl)cc2[nH]c(=O)c(=O)[nH]c12	6.53%
Cc1ccc(N)nc1	9.11%

Tested on: not listed separately
Assay: qHTS assay to identify small molecule antagonists of the estrogen receptor alpha (ER-alpha) signaling pathway - cell viability counter screen (AID 743074);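 note: HEK293 cells carrying ER-alpha-UAS-bla reporter stimulated with 17beta-estradiol; nearly all actives have a fitted effect of over 45% in size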
Conditions: ERalpha-bla HEK293 viability, CellTiter-Glo luminescence, 18 h; series mostly up to 69.4 µM; activity, negative = cytotoxicity: at the top concentration

SMILES	activity, negative = cytotoxicity
COC(=O)/C=C(\C)CCC=C(C)C	22.3%
CNC(C)=O	5.57%
CC(=O)c1ccc2ccc3ccccc3c2c1	-15.7%
Cc1ccc(O)c([N+](=O)[O-])c1	15.6% [at 79.1 µM]
CC(C)(C)C(=O)CC(=O)C(C)(C)C	16.6% [at 79.1 µM]
CC(=O)Nc1ccc(OCCOCCOc2ccc(NC(C)=O)cc2)cc1	-13.3%
Cc1ccc(NC(N)=O)cc1	1.63% [at 79.1 µM]
CC(C)(C)c1ccc(N)cc1	12.7%
NS(=O)(=O)c1cc2c(cc1C(F)(F)F)NCNS2(=O)=O	-15.9% [at 32.6 µM]
Clc1cc(Cl)c(Cl)c(Cl)c1Cl	21.3%
CC(CC(=O)Cl)CC(C)(C)C (configuration not stated)	-6.41% [at 79.1 µM]
NNC(=O)CCCCC(=O)NN	2.6%
CCCCS	19.6% [at 79.1 µM]
C[Si](C)(C)O[Si](O)(O)O	-6.5%
C/C=C(\C)C=O	3.96% [at 79.1 µM]
O=C(O)Cc1c(Cl)ccc(Cl)c1Cl	29.1%
CCCCCCCCCCCBr	22.4%
CCc1ccc(CC)cc1	3.24% [at 79.1 µM]

SMILES	activity, negative = cytotoxicity
CCCCCCCCCCCCCCCCN(C)C	-9.33% [at 6.72 µM]
CC(C)(O)c1ccc(C(C)(C)O)cc1	15.7%
O=C(OOC(=O)c1ccccc1)c1ccccc1	-11.6%
Cc1cc(C)c(C)c(C)c1	11.8%
CCO[Si](CC(C)C)(OCC)OCC	-15.9%
CC(CN1CC(=O)NC(=O)C1)N1CC(=O)NC(=O)C1 (configuration not stated)	-5.13%
Cc1ccc(Br)cc1	9.38%
CC(=O)OC/C=C(/C)CCC=C(C)C	14.1%
CCCCCCCCCCCCCCBr	7.6% [at 79.1 µM]
NCC1CCC(C(=O)Oc2ccc(CCC(=O)O)cc2)CC1 (configuration not stated)	3.44%
C[C@@H]1CC[C@@]2(OC1)O[C@H]1C[C@H]3[C@@H]4CC[C@H]5C[C@@H](O)CC[C@]5(C)[C@H]4CC(=O)[C@]3(C)[C@H]1[C@@H]2C	-10% [at 32.6 µM]
C=COCCCCO	-2.9%
CN(C)c1ccncc1	-13.9%
Cc1cc(C)c(N)c(Cl)c1	-5.07%
CC(C)CC(O)Cc1ccccc1 (configuration not stated)	4.92%
O=C(O)/C=C(\CC(=O)O)C(=O)O	13.7%
COCc1nnc(-c2ccc[n+]([O-])c2)n1-c1c(Cl)c(Cl)cc2[nH]c(=O)c(=O)[nH]c12	11.8%
Cc1ccc(N)nc1	4.86%

Target: Estrogen receptor (Homo sapiens) (UniProt P03372)
Assay: qHTS assay to identify small molecule agonists of the estrogen receptor alpha (ER-alpha) signaling pathway (AID 743075);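 note: HEK293 GripTite cells with ER-alpha and UAS-driven beta-lactamase reporter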
Conditions: HEK293 ER-alpha-UAS-bla, beta-lactamase FRET ratio, 18 h; series mostly up to 70.1 µM; activation: at the top concentration

SMILES	activation
COC(=O)/C=C(\C)CCC=C(C)C	4.19%
CNC(C)=O	3.23%
CC(=O)c1ccc2ccc3ccccc3c2c1	13.6%
CCN1CCN(C(=O)N[C@@H](C(=O)N[C@@H]2C(=O)N3[C@@H]2SC(C)(C)[C@H]3C(=O)O)c2ccccc2)C(=O)C1=O	-2.12%
Cc1ccc(O)c([N+](=O)[O-])c1	-0.474% [at 79.1 µM]
CC(C)(C)C(=O)CC(=O)C(C)(C)C	-1.27% [at 79.1 µM]
CC(=O)Nc1ccc(OCCOCCOc2ccc(NC(C)=O)cc2)cc1	-1.77%
Cc1ccc(NC(N)=O)cc1	-0.61% [at 79.1 µM]
CC(C)(C)c1ccc(N)cc1	-1.79%
NS(=O)(=O)c1cc2c(cc1C(F)(F)F)NCNS2(=O)=O	1.35% [at 32.9 µM]
Clc1cc(Cl)c(Cl)c(Cl)c1Cl	0.889%
CC(CC(=O)Cl)CC(C)(C)C (configuration not stated)	-4.09% [at 79.1 µM]
NNC(=O)CCCCC(=O)NN	-1.97%
COCCCOc1cc(C[C@@H](C[C@H](N)[C@@H](O)C[C@H](C(=O)NCC(C)(C)C(N)=O)C(C)C)C(C)C)ccc1OC	-2.46%
CCCCS	-1.26% [at 79.1 µM]
C[Si](C)(C)O[Si](O)(O)O	1.5%
C/C=C(\C)C=O	-2.19% [at 79.1 µM]
O=C(O)Cc1c(Cl)ccc(Cl)c1Cl	-3.87%
CCCCCCCCCCCBr	-0.232%

SMILES	activation
CCc1ccc(CC)cc1	-0.614% [at 79.1 µM]
CCCCCCCCCCCCCCCCN(C)C	-5.38% [at 6.71 µM]
CC(C)(O)c1ccc(C(C)(C)O)cc1	-0.848%
O=C(OOC(=O)c1ccccc1)c1ccccc1	-1.19%
Cc1cc(C)c(C)c(C)c1	1.18%
CCO[Si](CC(C)C)(OCC)OCC	2.14%
CC(CN1CC(=O)NC(=O)C1)N1CC(=O)NC(=O)C1 (configuration not stated)	1.55%
Cc1ccc(Br)cc1	2.93%
CC(=O)OC/C=C(/C)CCC=C(C)C	-1.95%
CCCCCCCCCCCCCCBr	-2.39% [at 79.1 µM]
NCC1CCC(C(=O)Oc2ccc(CCC(=O)O)cc2)CC1 (configuration not stated)	1%
C[C@@H]1CC[C@@]2(OC1)O[C@H]1C[C@H]3[C@@H]4CC[C@H]5C[C@@H](O)CC[C@]5(C)[C@H]4CC(=O)[C@]3(C)[C@H]1[C@@H]2C	-2.3% [at 32.9 µM]
C=COCCCCO	-1.71%
CN(C)c1ccncc1	-1.76%
Cc1cc(C)c(N)c(Cl)c1	-1.34%
CC(C)CC(O)Cc1ccccc1 (configuration not stated)	2.84%
O=C(O)/C=C(\CC(=O)O)C(=O)O	4.21%
COCc1nnc(-c2ccc[n+]([O-])c2)n1-c1c(Cl)c(Cl)cc2[nH]c(=O)c(=O)[nH]c12	3.59%
Cc1ccc(N)nc1	-0.86%
